Screening results as filed in PubChem.
MITF inh – MITF inhibitors, primary screen, biochemical, AlphaScreen, human; 0.91% of 650,000 active; AlphaScreen MITF homodimerization, bead proximity signal; inhibition, % at 2.6 µM; AID 1259374, 2018; Microphthalmia-associated transcription factor (Homo sapiens), O75030; in the data active = inhibition above about 50%
GPR151 ag – activators of human GPR151, primary screen, cell-based, PathHunter beta-arrestin, luminescence; G-protein coupled receptor 151 (Homo sapiens), Q8TDV0; PathHunter beta-arrestin GPR151 cells; activation, % at 11.2 µM; 1% of 650,000 active; AID 1508602, 2020; in the data active = activation above about 4.9%
TEAD-YAP inh – TEAD-YAP interaction inhibition, primary screen, TEAD-YAP interaction inhibitor project, luminescence, HEK-TIYL cells | TEAD-Gal4/YAP UAS-luciferase luminescence | inhibition, % at 9.12 µM | 1.4% of 640,000 active; in the data active = inhibition above about 32%
FBW7 activator – FBW7 E3 ligase activators, primary screen, biochemical, AlphaScreen, human; F-box/WD repeat-containing protein 7 (Homo sapiens), Q969H0; AlphaScreen FBW7–phospho-cyclin E peptide binding, activator screen; normalized activity (activation), % at 26.1 µM; 0.13% of 650,000 active; AID 1259310, 2017; in the data active = normalized activity above about 1.9%;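 also: purified mutant Fbw7 with reduced substrate affinity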
Target sequence (Q969H0 whole entry, looked up): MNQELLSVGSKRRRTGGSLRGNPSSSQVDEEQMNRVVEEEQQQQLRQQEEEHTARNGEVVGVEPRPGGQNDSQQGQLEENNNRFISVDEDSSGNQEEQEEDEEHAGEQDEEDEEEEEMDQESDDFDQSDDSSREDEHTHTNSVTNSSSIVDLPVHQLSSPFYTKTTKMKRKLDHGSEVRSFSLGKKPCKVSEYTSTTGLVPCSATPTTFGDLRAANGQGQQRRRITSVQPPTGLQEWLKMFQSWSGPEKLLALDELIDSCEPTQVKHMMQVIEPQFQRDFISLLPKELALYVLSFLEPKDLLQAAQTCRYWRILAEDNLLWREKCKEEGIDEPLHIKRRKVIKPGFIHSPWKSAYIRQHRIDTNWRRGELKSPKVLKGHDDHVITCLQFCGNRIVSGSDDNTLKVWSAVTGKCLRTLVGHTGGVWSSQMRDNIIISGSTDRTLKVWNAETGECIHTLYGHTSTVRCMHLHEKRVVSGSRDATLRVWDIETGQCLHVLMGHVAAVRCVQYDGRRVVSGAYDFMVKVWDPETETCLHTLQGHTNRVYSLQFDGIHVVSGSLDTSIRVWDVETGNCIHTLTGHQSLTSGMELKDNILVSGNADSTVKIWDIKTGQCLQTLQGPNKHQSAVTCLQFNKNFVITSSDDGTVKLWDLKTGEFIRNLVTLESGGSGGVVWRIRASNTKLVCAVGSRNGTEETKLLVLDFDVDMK
MITF confirm – MITF inhibitors, retest of hits, confirmation, biochemical, AlphaScreen, triplicate; AlphaScreen MITF homodimerization, biotin/His-MITF beads; AID 1259372, 2018; shares compounds with MITF inh; inhibition, % at 2.6 µM; 16% of 4,700 active;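 active = inhibition above a cutoff derived from the DMSO control wells, cut at about 28% in these data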;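 also: inhibitors lower the bead chemiluminescence by keeping MITF from dimerizing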
AlphaScreen DR – AlphaScreen optical interference compounds, dose response, counter-screen, biochemical, HTS. shares compounds with MITF inh. AlphaScreen optical interference counterscreen, cell-free. IC50, µM. 6% of 480 active. AID 1259373, 2018; call rule not given here
AS interf ctr – AlphaScreen optical interference compounds, counter-screen for MITF inhibitor project, biochemical, triplicate; inhibition, % at 2.6 µM; LysRS AlphaScreen counterscreen, signal interference; AID 1259376, 2018; shares compounds with MITF inh; 7.6% of 4,700 active;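 active = inhibition above a cutoff derived from the DMSO control wells, cut at about 30% in these data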
A number is an active result; – = inactive; · = no result given. Only some compounds are listed: those with a hit (about 3.4% of all), similar ones and a draw of the others.

SMILES	MITF inh	GPR151 ag	TEAD-YAP inh	FBW7 activator	MITF confirm	AS interf ctr	others
Cc1cccc(CN2CCN(c3ncccn3)CC2)c1	54	–	–	–	–	–
COc1cc2c(cc1OC)C(c1cc3cc4c(cc3[nH]c1=O)OCO4)N(C(=O)C1CC1)CC2 (stereo not given)	67	–	–	–	–	–
O=[N+]([O-])c1ccccc1CN1CCC(N2CCN(c3ccccc3F)CC2)CC1	–	–	–	–	·	·
CSc1ccc(C(=O)O)s1	75	–	–	–	35	–	AlphaScreen DR=–
COc1cccc(OC)c1C(=O)N1CCN(Cc2ccc(Br)cc2)CC1	64.2	–	–	–	–	–
Cc1ccc(OC(=O)Nc2ccccc2C)cc1C	–	–	–	–	·	·
O=C(C1CC12CCN(Cc1nc3ccccc3[nH]1)CC2)N1CCN(c2ccccc2)CC1 (stereo not given)	–	–	–	–	·	·
CN1CCN(C(=O)C2CCCN(S(=O)(=O)c3ccccc3[N+](=O)[O-])C2)CC1 (stereo not given)	82	–	–	–	–	–
CCN1CCN(C/C=C/c2ccccc2[N+](=O)[O-])CC1	60	–	–	–	–	–
CCn1c2ccccc2c2cc(CN3CCN(Cc4cc(OC)c(OC)c(OC)c4)CC3)ccc21	61	–	–	–	–	–
C=CCNc1nc(-c2ccccn2)nnc1-c1ccccc1	70	–	–	–	69	100
CCOC(=O)c1ccc(Oc2nc(N(C)C)nc(N(C)C)n2)cc1	54	–	–	–	–	–
COc1ccc(CN2CCN(C(=O)c3ccco3)CC2)cc1Br	53.2	–	–	–	–	–
CCc1cc2c(cc3c(=O)n(CC(=O)N(CC)Cc4ccccc4)ncn32)s1	71	–	–	–	–	–
CCNC(=O)[C@@H]1C[C@@H](NCc2ccccc2C)CN1Cc1ccccc1	–	–	–	–	·	·
O=C(Nc1cccc(S(=O)(=O)N2CCCCC2)c1)NC1(C(F)(F)F)Oc2ccccc2O1	–	–	–	–	·	·
O=C(O)c1c2c(nc3ccc(S(=O)(=O)N4CCC(C(=O)O)CC4)cc13)CCC2	67.5	–	–	–	31.0	–	AlphaScreen DR=–
O=C(Nc1ccc(-c2ccc(NC(=O)c3ccccc3F)cc2)cc1)c1ccccc1F	–	–	–	–	·	·
Cc1c(C)n(C(=O)CN2CCN(c3ccccn3)CC2)c2ccccc12	–	–	–	–	·	·
CN1CCN(C(=S)C(=O)NCc2ccc3c(c2)OCO3)CC1	–	–	–	–	·	·
COc1ccccc1C(=O)NC(=S)Nc1ccc2[nH]c(=O)[nH]c2c1	–	–	–	–	·	·
Clc1ccccc1CN1CCN(C2CCCC2)CC1	74	–	–	–	–	–
CCOc1cc(CN2CCN(CC3CC=CCC3)CC2)ccc1OC (stereo not given)	69.7	–	–	–	–	–
C=CCNC(=O)C1CCCN1C(=O)NC1CCCCC1 (stereo not given)	66.2	–	–	–	–	–
CN1CCN(Cc2cc(Br)c(O)c3ncccc23)CC1	105	–	84	–	113	101
SMILES	MITF inh	GPR151 ag	TEAD-YAP inh	FBW7 activator	MITF confirm	AS interf ctr	others
CCN(CC)C(=O)c1sc(NC(=O)/C=C/c2cccc([N+](=O)[O-])c2)c(C(=O)OC)c1C	–	–	–	–	·	·
O=C(Nc1ccccc1NC(=O)c1cc2ccccc2o1)c1ccccn1	–	–	–	–	·	·
O=C(Nc1ccccc1NC(=O)c1ccccn1)Nc1c(F)cccc1F	–	–	–	–	·	·
Cc1ccc(-c2nnc(Nc3ccc(Cl)c(Cl)c3)c3ccccc23)cc1S(=O)(=O)NCCO	88.9	–	–	–	–	–
O=C(c1cccc(-n2c(=S)[nH]c3cc(Cl)ccc3c2=O)c1)N1CCC(Cc2ccccc2)CC1	–	–	–	–	·	·
CCOc1ccccc1NC1=CC(=O)CC(C)(C)C1	–	–	–	–	·	·
O=C1NC2(CCN(Cc3cccc4cccnc34)CC2)Oc2ccccc21	–	–	–	–	·	·
COCc1nc2ccccc2n1CCc1noc(-c2ccccc2OC)n1	94.9	–	–	–	–	–
CCOc1ccc(-c2cn3c4ccccc4n(CCN(CC)CC)c3n2)cc1	–	–	–	–	·	·
OC(CNCCCn1ccnc1)COc1cccc2ccccc12 (stereo not given)	84	–	–	–	–	–
C=CC1=C(C)C2=Cc3c(C=C)c(C)c4[n]3[Sn+2][n]3c(c(C)c(CCC(=O)O)c3=CC3=NC(=C4)C(C)=C3CCC(=O)O)=CC1=N2	55	–	·	–	62	–	AlphaScreen DR=–
Cc1ccc(C(C)C)cc1OCCOCCN1CCNCC1	70.6	–	–	–	–	–
Cc1cc(C(=O)N/N=C\c2ccccc2O)n[nH]1	–	–	–	–	·	·
COC(=O)c1ccc(C2Oc3c(OC)cccc3C3CC(c4ccc(OC)cc4)=NN32)cc1 (stereo not given)	–	–	–	–	·	·
C[C@H]1O[C@@H](O[C@H]2[C@@H](O)C[C@H](O[C@H]3[C@@H](O)C[C@H](O[C@H]4CC[C@@]5(C)[C@H](CC[C@@H]6[C@@H]5C[C@@H](O)[C@]5(C)[C@@H](C7=CC(=O)OC7)CC[C@]65O)C4)O[C@@H]3C)O[C@@H]2C)C[C@H](O)[C@@H]1O	–	–	·	–	·	·
Cc1cnc(Nc2nc3ccccc3n2C)nc1Nc1ccccc1	73	–	–	–	–	–
CC1CCCC(N2CCN(C(=O)c3cccc(Cl)c3)CC2)C1 (stereo not given)	50.9	–	–	–	–	–
C=CCNC(=O)CN1CCN(Cc2nc(-c3ccccc3)cs2)CC1	70	–	–	–	–	–
CCOC(=O)CSc1nc2cc(C(=O)Nc3cccc(Cl)c3)ccc2c(=O)n1C1CCCCC1	–	–	–	–	·	·
CCCCNC(=O)/C=C/c1ccc([N+](=O)[O-])cc1	–	–	–	–	·	·
CCN(CC)c1ccc(/C=N/NC(=O)c2nnn(-c3nonc3N)c2CN(C)C)c(O)c1	–	–	–	–	·	·
O=C(NC1CCCCC1)c1nn2c(c1Br)NC(c1cccs1)CC2C(F)(F)F (stereo not given)	60	–	–	–	–	–
COC(=O)c1ccc(CN2CCN(Cc3nc4ccccc4[nH]3)CC2)o1	73.1	–	–	–	–	–
CCOc1ccc(/C=C(/C#N)c2ccc3c(c2)OCO3)cc1	–	–	–	–	·	·
CCOC(=O)c1c(NC(=O)c2nn(C)cc2Cl)sc2c1CCCC2	93.1	–	–	–	–	–
SMILES	MITF inh	GPR151 ag	TEAD-YAP inh	FBW7 activator	MITF confirm	AS interf ctr	others
CCN1CCCC1CNCc1csc(-c2ccc(Cl)cc2)n1 (stereo not given)	57	–	–	–	–	–
COc1cc(CN2CCN(Cc3ccco3)CC2)cc(OC)c1O	76	–	–	–	–	–
COC(=O)C1=CN(Cc2ccc(F)cc2)C=C(C(=O)OC)C1c1cccc(F)c1	–	–	–	–	·	·
O=C(N1CCN(Cc2ccccc2)CC1)C12CC3CC(CC(O)(C3)C1)C2	53	–	–	–	–	–
CCOC(=O)N1CCN(C(=O)c2cc(COc3ccc(C(C)=O)cc3)on2)CC1	–	–	–	–	·	·
CNC(=O)/C(C#N)=C\c1cc(C)n(-c2ccc(N3CCOCC3)cc2)c1C	–	–	–	–	·	·
Cc1ccc(-n2c(=O)[nH]cc(C(=O)Nc3ccc(C)cc3C)c2=O)cc1	–	–	–	–	·	·
COc1cn(CC(=O)NCc2ccccc2)c(CSc2ccc(C)cc2)cc1=O	–	–	–	–	·	·
